Sampled rows, rich in hits. Any-hit rate of the full collection: about 4.6%.
Vaccinia Venus = inhibitors of vaccinia virus (Venus reporter). Vaccinia virus Venus reporter expression, fluorescence. Potency, µM (highest dose often 36.5 µM), for inactives: at the highest dose activity change, negative = inhibition, actives largely listed as inhibitors. 0.46% of 330,000 active. AID 720580; calls by dose curve; tested in A549 cells; note: nearly all actives have a fitted effect of over 30% in size
HCV inh = HCV inhibition. Potency, µM (top dose mostly 41.8 µM), for the others: at the top dose activity change, negative = inhibition, usual class: inhibitors. 3.4% of 340,000 active. Huh7.5.1 HCVcc-Cre infection, luciferase reporter, 44 h; active = well fitted inhibition curve with a large enough effect; inconclusive = small, poorly fitted or top-dose-only effect, or another doubt; inactive = no such curve, though single readings can be large or run the other way
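1,000 cells/well; 4 h culture; + compound; + HCVcc-Cre (~0.5 moi); 44 h; luciferase substrate, RT 15 min; read 15 sec.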
Marburg entry inh = inhibitors of Marburg virus binding or cell entry. Marburg virus pseudotyped entry inhibition, cell reporter. Potency, µM (series often up to 37.8 µM), without a hit: at the top dose activity change, negative = inhibition, actives largely listed as inhibitors. 1.8% of 300,000 active. AID 540276; calls by dose curve; tested in HEK293 cells
LASV entry inh = inhibitors of Lassa virus binding or cell entry; Potency, µM (titrated, usually from 37.9 µM), inactives show at the top dose activity change, negative = inhibition, actives largely listed as inhibitors; 1.2% of 300,000 active; Lassa virus pseudotype entry inhibition, cell reporter; AID 540256; calls by dose curve; tested in HEK293 cells; note: nearly all actives have a fitted effect of over 50% in size
Vaccinia mCherry = vaccinia inhibition (mCherry reporter); Potency, µM (series often up to 36.5 µM), inactives show top-dose activity change, negative = inhibition, actives largely listed as inhibitors; 0.63% of 310,000 active; Vaccinia virus mCherry reporter infection, fluorescence; AID 720579; calls by dose curve; tested in A549 cells; note: nearly all actives have a fitted effect of over 35% in size
An asterisk follows results filed as active; i = inactive; ? = inconclusive; / = no result shown; [ ] = dose if it differs, or a comment. % is set by controls: 0 for no effect and ±100 for the full control effect; potency is the fitted concentration of half-maximal effect.

SMILES	Vaccinia Venus	HCV inh	Marburg entry inh	LASV entry inh	Vaccinia mCherry
O=C(NC(=S)N1CCN(c2nc(-c3ccccc3)cs2)CC1)c1cncc(Br)c1	/	-9%	/	/	/
COc1ccc(-c2cc(C(=O)Nc3c(C)nn(Cc4ccccc4Cl)c3C)no2)cc1OC	/	8.9µM*	-6%	-1%	/
C=CCn1cc(/C=N/Nc2nc3ccccc3[nH]2)c2ccccc21	?	?	?	4.5µM*	-26%
Cc1c(Cl)cccc1NC(=O)CSc1ncccc1C(=O)Oc1ccccc1Cl	-12%	/	/	?	1%
COC(=O)Cn1cnc2c(nnn2-c2ccc(F)cc2)c1=O	0%	7%	/	/	i
OCC1(CCOc2ccccc2)CCN(Cc2cn[nH]c2-c2ccc(F)cc2)CC1	-17%	0%	4µM*	-28%[46.1 µM]	-2%
Cc1ccc(N(C)S(=O)(=O)c2ccc(-c3cnc(C4CC4)o3)cc2)cc1	-22%	9%	/	1.4µM*	?
O=C(O)CCC(=O)C(=O)O (tested in a mixture with another compound)	-16%	/	/	/	-16%
COc1ccc(NC(=O)c2ccco2)cc1NC(=O)COc1ccccc1Cl	-9%[7.34 µM]	/	27%[46.1 µM]	?	-10%[7.34 µM]
COc1ccc(NC(=O)CSc2ccc(-c3ccccn3)nn2)cc1OC	-3%	2%	?	?	-8%
CCCCOc1ccc(C(=O)Nc2ccc(CN3CCOCC3)cc2)cc1	/	10µM*	/	/	/
CCOC(=O)c1c(-c2ccccc2)nnn1-c1nc(OCC)nc(N2CCCCC2)n1	-29%	6.3µM*	?	?	-18%
COc1cccc(CNC(=O)Cn2ccc3cc(S(=O)(=O)N4CCCCCC4)ccc32)c1	/	13µM*	/	/	/
CS(=O)(=O)c1ccc(NC(=O)COc2ccccc2C(=O)Nc2ccccc2)cc1	-17%	/	/	/	-15%
CCCC=CC1C(=O)[C@@H]2O[C@H]2C2(OCC(CC)(CC)CO2)C1CO (some centres undefined)	/	/	-11%[14.2 µM]	/	/
CCOC(=O)N1CCN(Cc2ccc3c(c2)CN(C(=O)c2noc4c2CCCC4)CCO3)CC1	-22%	/	/	/	-26%
COc1cc(-c2nnc(CSc3nnc(Nc4ccc(Oc5ccccc5)cc4)s3)o2)cc(OC)c1OC	-26%	5.6µM*	?	?	?
O=[N+]([O-])c1ccc(N2CCCCC2)cc1N1CCOCC1	-9%	7%	-14%	?	-18%
N#Cc1ccccc1Cn1cc(/C=N/Nc2ccc([N+](=O)[O-])cn2)c2ccccc21	1%	2.5µM*	?	-26%	-5%
Cc1ccc(N=Nc2ccc3ccccc3c2O)cc1	5%	-1%	?	4.5µM*	-8%
Cc1cccc(NC(=O)CSc2cn(CC(=O)N3CCCC3)c3ccccc23)c1C	-7%	/	/	7%[46.1 µM]	-9%
CCOC(=O)c1sc(NC(=O)Nc2ccccc2F)nc1C	-18%	-8%	2.2µM*	?	-21%
CS/C(Nc1cc(Cl)ccc1Cl)=C(/C#N)C(=O)c1ccco1	-18%	-11%	?	5µM*	-24%
CC(=O)Nc1ccc(S(=O)(=O)Nc2cccc(-c3nc4ccccc4o3)c2)cc1	/	13µM*	?	?	/
Cc1nc(N2CCOCC2)c2cc(-c3ccccc3)sc2n1	-22%	?	?	?	-9%[1.46 µM]
SMILES	Vaccinia Venus	HCV inh	Marburg entry inh	LASV entry inh	Vaccinia mCherry
CCC(=O)NCc1nc(-c2cccc(NC(=O)c3ccc(C)s3)c2)oc1C	-19%	/	/	/	-16%
O=C(Nc1ccncc1)c1cccn(Cc2ccccc2)c1=O	-12%	8.9µM*	?	-27%[46.1 µM]	i
Cc1conc1NC(c1cccs1)c1ccc2cccnc2c1O (centres undefined)	/	/	1%	/	/
Cc1cc(NC(=O)c2cc3cccc([N+](=O)[O-])c3[nH]2)ccc1F	/	11µM*	/	/	/
O=C(/C=N/O)Nc1ccc2sc3ccccc3c2c1	-2%[7.34 µM]	13µM*	10%[46.1 µM]	9%	i[7.34 µM]
O=c1[nH]c2ccccc2n1C1CCN(C(CCc2ccccc2)c2nnnn2Cc2ccccc2)CC1 (centres undefined)	11µM*	/	/	/	?
COc1cc(Nc2nccc(Nc3ccc4c(C)[nH]nc4c3)n2)cc(OC)c1OC	/	/	/	25µM*	/
COc1ccc2c(c1)OC(C)CN(CCNC(=O)c1cccc(N3CCNC3=O)c1)C2 (centres undefined)	-15%	/	/	/	-16%
CCCc1cc(=O)oc2cc(C)c3c(C)coc3c12	-5%	10µM*	?	-11%	-13%
Cc1ccc2[nH]cc(C(=O)CCl)c2c1	-25%	25µM*	?	?	?
CCOC(=O)/C(=N\Nc1ccc(OC)cc1)c1csc(Nc2ccccc2)n1	-30%	1µM*	?	-1%	-20%
COc1ccc2c(c1)OC(C)CN(CCNC(=O)c1cc3cc(F)ccc3[nH]1)C2 (centres undefined)	-10%	/	/	/	-13%
CCCCOc1ccc(CNC(=O)c2cnc3sc(N4CCCC4)nn3c2=O)cc1	-11%	/	/	-1%[46.1 µM]	-7%
Cc1cc(C)n(-c2nc(C)c(C)c(=O)n2CC(=O)Nc2cccc([N+](=O)[O-])c2)n1	-13%[7.34 µM]	/	/	-3%[46.1 µM]	-4%[7.34 µM]
CC(=O)Oc1ccc(C(=O)Nc2ccc3c(c2)OCCO3)cc1	-6%	-27%	?	?	i
CC1CCN(c2nn3c(=O)c(C(=O)NCCc4ccc(Cl)cc4)cnc3s2)CC1	0%	/	/	-2%[46.1 µM]	-5%
Cc1nn2c3ccccc3nc2c2ccccc12	/	13µM*	14%	8%	/
CCN1CCN(CCCNC(=O)c2cc3c(=O)n(C)c4ccccc4c3s2)CC1	-5%	/	?	20%[46.1 µM]	-7%
CCO[C@H]1OC(C(=O)N2CCOCC2)=C[C@@H](c2coc3ccccc3c2=O)[C@@H]1CCCO	2%	35µM*	/	/	i
COc1ccc(S(=O)(=O)N2CCCCCC2)cc1C(=O)OCc1c(C)noc1C	-17%	-19%	-14%	?	-1%
CCOC(=O)N=Nc1c(O)n(CC(=O)OC)c2ccccc12	-12%	6%	5%[46.1 µM]	17%	-5%
CCOc1ccc(OCC)c(NC(=O)c2nnn(CC(=O)Nc3cc(Cl)ccc3OC)c2N)c1	-20%	/	-12%[46.1 µM]	-2%[46.1 µM]	-22%
O=C(Nc1ccc2nc(SCC(=O)N3CCCC3)sc2c1)c1cccc(F)c1	-6%	/	-5%[46.1 µM]	-2%[46.1 µM]	-8%
CCNC(=O)c1c(NC(=O)c2nc(SC)ncc2Cl)sc2c1CCCC2	-12%	/	/	/	-12%
CCOc1ccc(CSC2=NCCN2)cc1Cl	/	?	15µM*	?	/
COc1ccc(C(=O)/C=C/c2ccc(OC)c(CN3CCOCC3)c2)cc1	?	11%	?	?	10µM*

Compound activity (PubChem)
